Test results: paper PMC4336329 (PLoS ONE, 2015)
In all, about 310,000 compounds went through this assay and about 14,000 (4.5%) showed an effect of 50% or more. Effects have a minus sign here. The sample as a whole holds a higher share of strong results than the screen did.

Target: human ether-à-go-go-related gene (hERG) potassium channel (human, UniProt Q12809)
Assay: primary screen, population patch clamp on CHO cells stably expressing hERG; higher = less effect of the substance
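Also: peak tail current of the secondary pulse compared with the same well before compound.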

Sequence of human ether-à-go-go-related gene (hERG) potassium channel (Q12809 whole entry, looked up): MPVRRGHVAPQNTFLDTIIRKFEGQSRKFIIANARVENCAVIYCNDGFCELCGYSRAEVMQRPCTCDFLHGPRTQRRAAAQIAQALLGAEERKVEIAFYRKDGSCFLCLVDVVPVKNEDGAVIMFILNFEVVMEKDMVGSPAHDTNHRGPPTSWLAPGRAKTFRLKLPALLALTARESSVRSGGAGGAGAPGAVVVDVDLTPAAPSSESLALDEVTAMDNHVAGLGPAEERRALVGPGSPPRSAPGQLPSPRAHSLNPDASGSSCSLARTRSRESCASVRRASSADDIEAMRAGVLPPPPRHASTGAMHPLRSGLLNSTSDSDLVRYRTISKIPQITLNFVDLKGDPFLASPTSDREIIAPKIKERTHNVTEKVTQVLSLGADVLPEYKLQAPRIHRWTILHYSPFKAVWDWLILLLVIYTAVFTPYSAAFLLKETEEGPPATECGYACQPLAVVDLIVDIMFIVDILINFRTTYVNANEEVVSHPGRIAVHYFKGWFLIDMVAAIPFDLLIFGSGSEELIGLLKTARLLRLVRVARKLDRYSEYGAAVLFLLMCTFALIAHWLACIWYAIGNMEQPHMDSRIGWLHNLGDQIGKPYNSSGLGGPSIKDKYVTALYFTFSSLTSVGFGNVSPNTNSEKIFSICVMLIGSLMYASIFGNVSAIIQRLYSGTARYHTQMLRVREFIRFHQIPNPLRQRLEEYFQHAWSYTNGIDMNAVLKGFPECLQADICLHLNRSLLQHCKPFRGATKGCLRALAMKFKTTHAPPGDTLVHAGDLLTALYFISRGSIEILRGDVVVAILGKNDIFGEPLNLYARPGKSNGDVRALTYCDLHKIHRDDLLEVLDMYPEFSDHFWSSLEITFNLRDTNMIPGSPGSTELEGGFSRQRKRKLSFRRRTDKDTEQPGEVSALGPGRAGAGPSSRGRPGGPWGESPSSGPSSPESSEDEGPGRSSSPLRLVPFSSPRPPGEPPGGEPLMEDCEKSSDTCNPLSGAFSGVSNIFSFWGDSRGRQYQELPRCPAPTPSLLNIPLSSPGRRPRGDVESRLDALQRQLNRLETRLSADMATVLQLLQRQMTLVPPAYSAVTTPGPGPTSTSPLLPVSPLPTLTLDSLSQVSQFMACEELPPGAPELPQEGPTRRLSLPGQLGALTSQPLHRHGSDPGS

Going from `O=C(c1cccc(S(=O)(=O)NCCOc2ccccc2)c1)N1CCN(c2ncccn2)CC1` to `CN(C)S(=O)(=O)c1ccc(N2CCCC2)c(C(=O)NCc2ccccc2)c1`, the “hERG current change (%, negative = inhibition) at 10uM” value rises from -37.6% to -10%.

Compared with `Cc1cc(/C=C(\C#N)C(=O)NCc2ccco2)c(C)n1-c1cccnc1`, `C=C(C)CN=C1NN=C(c2cc(C)n(-c3ccc(C)cc3)c2C)CS1` is higher in “hERG current change (%, negative = inhibition) at 10uM” value: -23.2% for the first, 4.06% for the second.

Going from `O=C(COc1ccc2ccccc2c1)N/N=C/C1CC=CCC1` (stereo not shown) to `COc1ccc(N(C(=O)COc2ccccc2)C2C=CS(=O)(=O)C2)cc1` (stereo not shown), the “hERG current change (%, negative = inhibition) at 10uM” value falls from 1.93% to -1.57%.

Going from `CCOCCCN1CN(Cc2ccccc2)CNC1=S` to `CN(C)c1nc(NCc2ccccc2)nc(SCC(N)=O)n1`, the “hERG current change (%, negative = inhibition) at 10uM” value falls from 14.3% to 7.76%.

Compared with `COC(=O)c1sccc1NC(=S)NCc1ccc(Cl)cc1`, `COC(=O)c1sccc1N/N=C/c1cccc(Oc2ccccc2)c1` is lower in “hERG current change (%, negative = inhibition) at 10uM” value: 9.11% for the first, -7.09% for the second.

Compared with `COCCN(C(=O)CCC(=O)Nc1cc(C)on1)C(C(=O)NC1CCCC1)c1ccccc1C` (stereo not shown), `Cc1cc(NC(=O)c2c(-c3ccccc3Cl)noc2C)no1` is lower in “hERG current change (%, negative = inhibition) at 10uM” value: 14.7% for the first, 5.88% for the second.

Compared with `COc1cccc(OC)c1C(=O)NC(=S)N1CCOCC1`, `O=C(c1ccc(Cl)cc1)c1ccc(OCC(=O)N2CCOCC2)cc1` is lower in “hERG current change (%, negative = inhibition) at 10uM” value: 17.2% for the first, -40.8% for the second.

Going from `CCOC(=O)Cn1c2c(c(-c3ccccc3OC)cc1=O)CCCC2` to `Cc1ccccc1OCC(=O)NNC(=O)c1cc(S(=O)(=O)N(C)C)ccc1N1CCCC1`, the “hERG current change (%, negative = inhibition) at 10uM” value falls from 2.38% to 0.0569%.

Compared with `CNS(=O)(=O)c1ccc(NC(=S)Nc2ccc3c(c2)OCO3)cc1`, `CCc1ccccc1NC(=O)c1cc(S(=O)(=O)N(C)C)ccc1N1CCCC1` is lower in “hERG current change (%, negative = inhibition) at 10uM” value: 8.16% for the first, -32.2% for the second.

Going from `CC(C)[C@H](NS(=O)(=O)c1ccc(Cl)cc1)C(=O)OCC(=O)c1c(N)n(C)c(=O)n(C)c1=O` to `CN(CC(=O)OCC(=O)c1c(N)n(C)c(=O)n(C)c1=O)S(=O)(=O)c1ccc(Cl)cc1`, the “hERG current change (%, negative = inhibition) at 10uM” value falls from -39.9% to -69.3%.

Compared with `CC(=O)c1c(C)[nH]c(C(=O)COC(=O)CNS(=O)(=O)c2ccccc2)c1C`, `CC(=O)c1c(C)[nH]c(C(=O)COC(=O)CN(C)S(=O)(=O)c2ccc(Cl)cc2)c1C` is lower in “hERG current change (%, negative = inhibition) at 10uM” value: -2.66% for the first, -57.8% for the second.

Going from `Cn1c(N)c(C(=O)COC(=O)CSc2ccccc2)c(=O)n(C)c1=O` to `Cn1c(N)c(C(=O)COC(=O)CSc2ccc3ccccc3c2)c(=O)n(C)c1=O`, the “hERG current change (%, negative = inhibition) at 10uM” value rises from -33.6% to -1.77%.

Compared with `Cc1ccc(S(=O)(=O)N(C)CC(=O)OCC(=O)c2c(N)n(C)c(=O)n(C)c2=O)cc1`, `Cn1c(N)c(C(=O)COC(=O)CSc2ccc(Cl)cc2)c(=O)n(C)c1=O` is lower in “hERG current change (%, negative = inhibition) at 10uM” value: -47.1% for the first, -61.2% for the second.

Going from `Cn1c(N)c(C(=O)COc2ccc(Cl)cc2Cl)c(=O)n(C)c1=O` to `Cn1c(N)c(C(=O)COC(=O)CCCOc2ccc(Cl)cc2Cl)c(=O)n(C)c1=O`, the “hERG current change (%, negative = inhibition) at 10uM” value falls from 2.07% to -12.2%.

Going from `CC(Oc1ccc(Cl)cc1Cl)C(=O)OCC(=O)c1c(N)n(C)c(=O)n(C)c1=O` (stereo not shown) to `CN(CC(=O)OCC(N)=O)S(=O)(=O)c1ccc(Cl)cc1`, the “hERG current change (%, negative = inhibition) at 10uM” value rises from -71.2% to 33.6%.

Going from `CCC(=O)Nc1c(S(=O)(=O)c2ccc(C)cc2)c2nc3ccccc3nc2n1C(C)c1ccccc1` (stereo not shown) to `CSc1ccccc1NC(=O)c1cc(S(=O)(=O)N(C)C)ccc1N1CCCC1`, the “hERG current change (%, negative = inhibition) at 10uM” value falls from -14.9% to -54.7%.

Going from `O=C(NCCNC(=O)c1ccccc1F)c1ccco1.O=C(O)C(=O)O` to `COc1ccc2c(c1)Sc1ccccc1N2CCN(C)C.O=C(O)C(=O)O`, the “hERG current change (%, negative = inhibition) at 10uM” value falls from 13.9% to -21.3%.

Compared with `O=C(CSc1ccc(Cl)cc1)N1CCCC1`, `CN1CCN(C(=O)CSc2ccc(Cl)cc2)CC1` is lower in “hERG current change (%, negative = inhibition) at 10uM” value: 16.6% for the first, 6.35% for the second.

First: O=C(CN1CCN(c2ccc(Cl)cc2[N+](=O)[O-])CC1)N1CCOCC1
Second: O=C(CSc1ccc(Cl)cc1)N1CCN(c2ccc(Cl)cc2[N+](=O)[O-])CC1
The “hERG current change (%, negative = inhibition) at 10uM” value of the first is higher: -33.6% for the first, -61.5% for the second.

Compared with `O=C(CSc1ccc(Cl)cc1)N1CCN(c2c(Cl)cccc2[N+](=O)[O-])CC1`, `O=C(CSc1ccc(Cl)cc1)N1CCN(c2ccc([N+](=O)[O-])cc2Cl)CC1` is lower in “hERG current change (%, negative = inhibition) at 10uM” value: -17.2% for the first, -59.2% for the second.

First: CCN1C(=O)c2ccc(C(=O)O)cc2C1=O
Second: CCOC(=O)N1CCN(C(=O)c2ccc(NC(=O)c3ccc(C)cc3)cc2)CC1
The “hERG current change (%, negative = inhibition) at 10uM” value of the first is higher: 9.2% for the first, -13.3% for the second.

Going from `c1ccc(CCNc2ncnc3sccc23)nc1` to `O=C(Nc1nccs1)C(c1ccccc1)N1CCCC1` (stereo not shown), the “hERG current change (%, negative = inhibition) at 10uM” value falls from 26.8% to -7.89%.

First: COc1ccc([N+](=O)[O-])cc1NC(=O)Cn1ccc(C(F)(F)F)n1
Second: CN(C)S(=O)(=O)c1ccc(N2CCCC2)c(C(=O)NCc2cccc(C(F)(F)F)c2)c1
The “hERG current change (%, negative = inhibition) at 10uM” value of the first is higher: 13.3% for the first, 4.61% for the second.

Compared with `COc1ccc([C@@H]2Sc3cc(OC)ccc3N(CCN(C(C)C)C(C)C)C(=O)[C@H]2OC(C)=O)cc1.Cl`, `COc1ccc(N2C(=O)C(OC(C)=O)C2c2ccc(C)cc2)cc1` (stereo not shown) is higher in “hERG current change (%, negative = inhibition) at 10uM” value: -75% for the first, 17.3% for the second.

First: Cc1ccc(N2C(=O)CC(Sc3ncn[nH]3)C2=O)cc1C (stereo not shown)
Second: Cc1cc(C)cc(OCc2ccc(C(=O)NC3CCOC3=O)o2)c1 (stereo not shown)
The “hERG current change (%, negative = inhibition) at 10uM” value of the first is lower: 14.2% for the first, 15.9% for the second.

First: S=C(NCC1CCCO1)N1CCN(c2ccccc2)CC1 (stereo not shown)
Second: O=C(C1CCCO1)N1CCN(C(c2ccccc2)c2ccccc2)CC1 (stereo not shown)
The “hERG current change (%, negative = inhibition) at 10uM” value of the first is higher: 23.5% for the first, 0.514% for the second.

First: Cc1cc2ccccc2c(=O)[nH]1
Second: CS(=O)(=O)NNC(=O)c1cc2cc3ccccc3nc2s1
The “hERG current change (%, negative = inhibition) at 10uM” value of the first is higher: 16.5% for the first, 9.84% for the second.

Going from `CCn1c(CNC(=O)C2CCCCC2)cc2cc(C)ccc21` to `CN(C)S(=O)(=O)c1ccc(N2CCCC2)c(C(=O)NCc2ccc(Cl)cc2)c1`, the “hERG current change (%, negative = inhibition) at 10uM” value falls from 28% to -68.5%.

Going from `COc1ccc(-c2oc3ncnc(NCCN4CCOCC4)c3c2-c2ccc(OC)cc2)cc1` to `COc1ccc(-c2oc3ncn(CCN4CCOCC4)c(=N)c3c2-c2ccc(OC)cc2)cc1`, the “hERG current change (%, negative = inhibition) at 10uM” value falls from 2.75% to -70.3%.

First: Cn1c(=O)c2c(-c3ccccc3)n(CCCN3CCOCC3)cc2n(C)c1=O
Second: Cn1c2ccccc2c2ncn(CCCN3CCOCC3)c(=O)c21
The “hERG current change (%, negative = inhibition) at 10uM” value of the first is higher: 16.1% for the first, -16.6% for the second.

Compared with `N=c1c2c(-c3ccccc3)c(-c3ccccc3)oc2ncn1CCN1CCOCC1`, `N=c1c2c(-c3ccccc3)c(-c3ccccc3)oc2ncn1CCCN1CCOCC1` is lower in “hERG current change (%, negative = inhibition) at 10uM” value: -70.8% for the first, -79.2% for the second.

First: COc1ccc(-c2oc3ncn(Cc4ccco4)c(=N)c3c2-c2ccc(OC)cc2)cc1
Second: COc1cc(OC)nc(Oc2ccccc2C(=O)Oc2ccc(Cl)cc2)n1
The “hERG current change (%, negative = inhibition) at 10uM” value of the first is lower: -49.4% for the first, -21.6% for the second.

Compared with `O=c1oc2ccccc2c2c1ncn2CCN1CCOCC1`, `O=C(Nc1c2c(nn1-c1ccc(F)cc1)CS(=O)C2)c1ccc(S(=O)(=O)N2CCOCC2)cc1` (stereo not shown) is higher in “hERG current change (%, negative = inhibition) at 10uM” value: -8.76% for the first, 21.9% for the second.

First: CC(C)Cc1n[nH]c(=O)[nH]1
Second: Cc1nnsc1SCC(=O)O
The “hERG current change (%, negative = inhibition) at 10uM” value of the first is lower: -6.31% for the first, -0.15% for the second.

Going from `COc1ccc(NC(=O)C2=CC(c3ccc(OC)c(OC)c3)=NS(=O)(=O)N2C)cc1` to `CN(C)S(=O)(=O)c1ccc(N2CCCC2)c(C(=O)NNC(=O)COc2ccccc2Cl)c1`, the “hERG current change (%, negative = inhibition) at 10uM” value falls from -4% to -30.3%.

First: O=C(NCC1CCCO1)c1cc(-c2ccc(F)cc2)no1 (stereo not shown)
Second: O=C(N=C1SC2CS(=O)(=O)CC2N1Cc1ccc(F)cc1)C1CCCO1 (stereo not shown)
The “hERG current change (%, negative = inhibition) at 10uM” value of the first is higher: 0.634% for the first, -5.58% for the second.

Going from `O=C1C2(c3ccccc3)CN(CCO)CC1(c1ccccc1)CN(CCO)C2` to `O=C1C2(c3ccccc3)CN(CCCO)CC1(c1ccccc1)CN(CCCO)C2`, the “hERG current change (%, negative = inhibition) at 10uM” value falls from -10.6% to -50.4%.

First: C=CCN1CC2(c3ccccc3)CN(CC=C)CC(c3ccccc3)(C1)C2=O
Second: CN(C)S(=O)(=O)c1ccc(N2CCCC2)c(C(=O)Nc2ccccc2F)c1
The “hERG current change (%, negative = inhibition) at 10uM” value of the first is lower: -19.3% for the first, -14.7% for the second.

Going from `CCOC(=O)C1CCN(C(=O)CN2C(=O)CSc3ccc(S(=O)(=O)N4CCOCC4)cc32)CC1` to `CN(C)S(=O)(=O)c1ccc(N2CCCC2)c(C(=O)NNC(=O)COc2ccccc2F)c1`, the “hERG current change (%, negative = inhibition) at 10uM” value falls from -22.6% to -61.4%.

Going from `CN(CC(=O)Nc1ccccc1Br)C(=O)c1cc(S(=O)(=O)N(C)C)ccc1N1CCCC1` to `CN(C)S(=O)(=O)c1ccc(N2CCCC2)c(C(=O)Nc2ccccc2Br)c1`, the “hERG current change (%, negative = inhibition) at 10uM” value falls from -8.64% to -58.3%.

Going from `CN(C)S(=O)(=O)c1ccc(N2CCCC2)c(C(=O)Nc2ccc(Br)cc2F)c1` to `CCN(CC)C(=O)C(=O)N/N=C/c1cccc(Br)c1`, the “hERG current change (%, negative = inhibition) at 10uM” value falls from 3.03% to -8.07%.

First: CC1(C)C=C2[C@H]3CC[C@@H]4[C@@]5(C)CCC(=O)C(C)(C)[C@@H]5CC[C@@]4(C)[C@]3(C)CC[C@@]2(C(=O)O)CC1
Second: CCN(CC1COc2ccccc2O1)C(=S)NC1CC2CCC1C2 (stereo not shown)
The “hERG current change (%, negative = inhibition) at 10uM” value of the first is lower: -1.05% for the first, 1.34% for the second.

With `CC1S/C(=N/N=C/c2ccco2)N(Cc2ccc(F)cc2)C1=O` (stereo not shown) the “hERG current change (%, negative = inhibition) at 10uM” value was -11.3%.
